In PubChem BioAssay AID504329 (Southern Research Specialized Biocontainment Screening …, 2011):
Out of some 340,000 compounds screened, about 1,000 (0.29%) were called active. Cut-off read from the data, not from the text of the source: inconclusive = inhibition above about 27% without an active follow-up result; inactive = below that. The list is a sample of the results. Entries with a potency or affinity are not part of this list.

Assay: NS1A inhibition, H1N1 influenza, cell based functional assay (AID 504329)
Details: percent inhibition, at 12.5 µM, stronger effect = higher value

| SMILES | inhibition |
| --- | --- |
| CC1N(C)c2cc(NC(=O)c3ccco3)c(P(=O)(Nc3ccc([N+](=O)[O-])cc3)N3CCOCC3)cc2C1(C)C (stereo not given) | 10.5% (inactive) |
| CC1(C)Oc2ccc(NC(=O)c3ccco3)cc2O1 | -10.6% (inactive) |
| Cc1ccc(C2(C)NC(=O)N(CC(=O)N3CCN(C(=O)c4cccs4)CC3)C2=O)cc1 (stereo not given) | -14.4% (inactive) |
| Nc1oc2ccccc2c1C(=O)Cc1ccccc1O[C@@H]1O[C@H](CO)[C@@H](O)[C@H](O)[C@H]1O | -10.9% (inactive) |
| COC(=O)c1ccc(NC(=O)CSc2nn3c(=O)c(C)nnc3s2)cc1 | 8.48% (inactive) |
| COc1cccc(NC(=O)CSc2nnc(C)s2)c1 | -8.01% (inactive) |
| COc1cccc(NC(=O)CSc2nc(C)cs2)c1 | -1.99% (inactive) |
| COc1ccc(NC(=O)CSc2nnc(C)c(=O)n2N)cc1 | 3.72% (inactive) |
| CC(C)Oc1ccc(-c2cc(=O)[nH]c(=O)[nH]2)cc1 | 2.31% (inactive) |
| Cc1c(C(=O)OCC(=O)Nc2cccc(S(N)(=O)=O)c2)oc2c1ccc1ccccc12 | -6.11% (inactive) |
| Cc1cc(=O)n2c3ccccc3n(CC(O)CN3CCC(C)CC3)c2c1C#N (stereo not given) | -2.23% (inactive) |
| O=C(c1cccc(Cl)c1)N1CCN(C2CCCCCC2)CC1 | -6.08% (inactive) |
| O=C(Nc1nccs1)c1ccc(COc2ccccc2)o1 | -27.9% (inactive) |
| COc1ccc(-c2nc(N)n(C(=O)Cc3ccccc3)n2)cc1 | 0.25% (inactive) |
| Cc1ccc(O)c(N=Nc2nccs2)c1 | 26.6% (inactive) |
| Oc1ccc(Cl)cc1/C=N/c1nccs1 | -1.76% (inactive) |
| O=C(OCC(=O)N1CCN(c2ccccc2)CC1)c1ccc2ncsc2c1 | 3.79% (inactive) |
| CC(C)(CO)NS(=O)(=O)c1ccc2c(c1)C(=O)c1cc(S(=O)(=O)NC(C)(C)CO)ccc1-2 | -3.45% (inactive) |
| COc1ccc(C(=O)NC2CCc3ccccc32)cc1OC1CCN(C(C)=O)CC1 (stereo not given) | -1.94% (inactive) |
| CS(=O)(=O)N1CCc2cc(S(=O)(=O)NCCNS(=O)(=O)c3ccc4c(c3)CCN4S(C)(=O)=O)ccc21 | -9.03% (inactive) |
| Fc1cccc(CN2CCSCC2)c1 | -2.65% (inactive) |
| O=C(NCC(c1ccco1)N1CCc2ccccc21)C(=O)Nc1ccc(F)cc1F (stereo not given) | -6.42% (inactive) |
| O=[N+]([O-])c1ccccc1/C=N/Nc1nccnc1Cl | 1.6% (inactive) |
| Clc1nccnc1N/N=C/c1ccc(Br)cc1 | -20.8% (inactive) |
| Oc1cccc(C=NNc2ccccn2)c1 | -19.8% (inactive) |
| Cc1cc(N/N=C/c2ccc(O)cc2O)c2ccccc2n1 | 0.21% (inactive) |
| Oc1ccc(/C=N/Nc2cccc(Cl)n2)c(O)c1 | 10.3% (inactive) |
| Cc1nc2ccccc2nc1N/N=C/c1ccc(O)cc1 | 13.5% (inactive) |
| CCN(CC)S(=O)(=O)c1ccc(N/N=C/c2cc(OC)ccc2O)nc1 | 5.6% (inactive) |
| CCN(CC)S(=O)(=O)c1ccc(N/N=C/c2ccc(O)cc2)nc1 | 7.84% (inactive) |
